Screens (PubChem)
TDP1 inh – TDP1 (human) enzyme inhibition | Q9NUW8 | recombinant TDP1, AlphaScreen DNA substrate cleavage | Potency, µM (doses to about 130 µM), without a hit: at the highest dose activity change, negative = inhibition, usual class: inhibitors | hit rate 0.28% among 350,000; further: nearly all actives have a fitted effect of over 40% in size
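Steps: enzyme plus compound, 15 min RT; add biotin/phosphotyrosine-FITC oligonucleotide (15 nM final), react 5 min; add donor/acceptor beads (10 ug/ml final), 10 min; read AlphaScreen. Tdp1 at 1 nM final.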
TDP1 cell CPT – DT40-hTDP1 cell growth loss with CPT; chicken DT40 Tdp1-/-;hTDP1 cells + 20 nM CPT, ATP luminescence, 48 h; Potency, µM (titrated, usually from 46.2 µM), for the others: top-dose activity change, negative = growth inhibition, usual class: inhibitors; hit rate 12% among 420,000; AID 686979; further: nearly all actives have a fitted effect of over 55% in size
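Cell growth measured by CellTiter-Glo luminescence after a minimum 48 h, 37 C compound exposure with 20 nM CPT in Tdp1-knockout DT40 cells stably expressing hTDP1, seeded 400/well; qHTS titration format.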
PLK1 PBD block – inhibitors of human PLK1 polo-box domain binding. Plk1 PBD binding of FITC phosphopeptide, fluorescence polarization. AID 720504. Potency, µM, without a hit: max response, negative = inhibition, usual class: inhibitors. hit rate 2.8% among 360,000; further: series mostly up to about 57 µM; nearly all actives have a fitted effect of over 65% in size
VDR inhibitor – blocks the human vitamin D receptor | P11473 | VDR-SRC2-3 peptide fluorescence polarization, 2 h | Potency, µM, without a hit: max response, negative = inhibition, usual class: inhibitors | hit rate 0.93% among 400,000
Target sequence (P11473 whole entry, looked up): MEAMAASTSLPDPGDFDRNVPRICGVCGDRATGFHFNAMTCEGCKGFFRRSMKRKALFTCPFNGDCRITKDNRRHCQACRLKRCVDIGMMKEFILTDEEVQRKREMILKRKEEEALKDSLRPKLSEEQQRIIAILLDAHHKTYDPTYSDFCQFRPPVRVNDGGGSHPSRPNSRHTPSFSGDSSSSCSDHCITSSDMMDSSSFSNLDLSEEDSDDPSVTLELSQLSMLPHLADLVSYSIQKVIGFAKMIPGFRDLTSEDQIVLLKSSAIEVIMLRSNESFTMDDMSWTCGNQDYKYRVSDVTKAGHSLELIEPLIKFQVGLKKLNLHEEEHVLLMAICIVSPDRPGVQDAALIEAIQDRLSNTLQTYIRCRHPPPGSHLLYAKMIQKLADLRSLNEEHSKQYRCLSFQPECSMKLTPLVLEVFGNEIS
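Inhibition of the VDR/SRC2-3 peptide interaction is quantified by fluorescence polarization. Compounds (23 nl, pintool) incubate with the reagents for 2 hours at ambient room temperature.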
DT40 TDP1 no CPT – qHTS for Inhibitors of human tyrosyl-DNA phosphodiesterase 1 (TDP1): qHTS in cells in absence of CPT; DT40 Tdp1-/- hTDP1 cells, no CPT, ATP luminescence, 48 h; Potency, µM (titrated, usually from 46.2 µM), for inactives: at the highest dose activity change, negative = growth inhibition, usual class: inhibitors; hit rate 15% among 420,000; AID 686978, 2013; further: nearly all actives have a fitted effect of over 55% in size
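No-CPT arm: Tdp1-/-;hTDP1 DT40 cells (400/well) plus compounds, incubated ≥48 hr at 37 °C. Readout CellTiter-Glo luminescence.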
KAT2A inh – blocks human GCN5L2 histone acetyltransferase | Potency, µM (highest dose often 58.9 µM), inactives show top-dose activity change, negative = inhibition, most hits filed as inhibitors | AID 504327 | GCN5L2 HAT assay, ThioGlo1 CoA-SH fluorescence | hit rate 0.21% among 390,000
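qHTS, 1536-well. 20nM enzyme, pH 7.5 HEPES/EDTA/Tween-20 buffer; 15 min compound preinc., RT. Start: 75uM H3(1-25), 70uM AcCoA, 50uM ThioGlo1. Read Ex340/Em540 at t=0 (autofluorescence flag) and t=20 min.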
The depositor's hits bear a star; ? = inconclusive; . = no result given; [ ] = remark or other dose. Most compounds without a hit are left out; they make up all but 18% or so of the library. The call rests on the fitted dose curve; in most records, active means well fitted curve in the direction sought with a large enough effect; inconclusive means small, poorly fitted or top-dose-only effect, or another doubt; inactive means no such curve, though single readings can be large; an effect the other way counts as inactive or inconclusive. On the % scale 0 is the no-effect control and ±100 the full control effect; potency means the concentration at half of the fitted maximal effect.

SMILES	TDP1 inh	TDP1 cell CPT	PLK1 PBD block	VDR inhibitor	DT40 TDP1 no CPT	KAT2A inh
CC(C)=CCc1c(O)cc2c(c1O)C(=O)CC(c1ccc(O)cc1)O2 (stereo not given)	.	16.4µM*	-12.4%	-9.3%	23.1µM*	?
COCCOC(=O)c1c(N)n(Cc2ccc(OC)cc2)c2nc3ccccc3nc12	-2.4%	?	-23.3%	-11.6%	20.6µM*	-0.8%
COc1ccc(CCNC(=O)C(=O)NCC2OCCN2S(=O)(=O)c2ccc(Cl)cc2)cc1 (stereo not given)	.	?	1.3%	-2.9%	?	-13.2%
COC(=O)c1ccccc1C(=O)OC	5.9%	0.5%	.	.	-5.4%	.
CN1C(=O)N(C)C(=O)C2(Cc3cc(N)ccc3N3CCN(c4ccccc4F)CC32)C1=O (stereo not given)	-6.1%	.	.	.	.	-1.1%
Clc1ccccc1CNC1CN2CCC1CC2 (stereo not given)	-5.5%	?	-4.8%	?	-8.1%	-3.5%
COc1ccc(O)c(CN2CCCC(C(=O)c3ccccc3SC)C2)c1 (stereo not given)	6.0%	?	-7.7%	-22.2%	14.6µM*	-13.1%
CCCCN1CC(COCc2ccccc2)Oc2cccc(Oc3ccc(C(C)C)cc3)c2S1(=O)=O (stereo not given)	.	10.3µM*	-10.0%	0.5%	5.17µM*	.
O=P(Oc1ccc(Cl)cc1)(N1CC1)N1CC1	.	6.51µM*	-7.3%	5.2%	?	.
Cc1cc2c(s1)Nc1ccccc1N=C2N1CCN(C)CC1	6.1%	?	-16.8%	?	?	-14.0%
Nc1ccc([N+](=O)[O-])cc1O	6.5%	24.3µM*	.	.	21.7µM*	.
CCCCn1c(=O)c(C(=O)NCc2ccccc2Cl)c(O)c2ccccc21	.	?	-9.7%	-4.7%	?	-11.7%
CN1CCN(CCOC2c3ccccc3CSc3ccc(Cl)cc32)CC1 (stereo not given)	7.7%	?	-1.6%	-10.7%	16.4µM*	0.6%
Cc1ccc(Cl)cc1N1CCN(C(=O)c2cn(C)c(=O)c3c2c2ccccc2n3C)CC1	2.3%	?	-8.4%	-13.7%	18.4µM*	-14.5%
CC1(CCCc2ccc(N(CCCl)CCCl)cc2)NC(=O)NC1=O (stereo not given)	.	0.411µM*	-12.1%	.	0.517µM*	.
Cc1cccc(C)c1-n1nnnc1C(c1cccs1)N1CCC(n2c(=O)[nH]c3ccccc32)CC1 (stereo not given)	.	?	-0.1%	.	20.6µM*	.
COC(=O)C1C=C2c3cccc4[nH]cc(c34)CC2N(C)C1 (stereo not given)	.	.	.	.	.	-8.1%
CCOc1cncc(/C=C/CCNC)c1	3.0%	.	.	?	.	-0.1%
CC(=NCCO)c1c(O)n(C)c(=O)n(C)c1=O	2.0%	-7.8%	-2.1%	-17.4%	-0.8%	-0.7%
CCOC(=O)c1ccccc1N	-1.2%	7.8%	-0.9%	-12.4%	-5.5%	-2.2%
Nc1c(C(=O)OCC2CCCO2)c2nc3ccccc3nc2n1Cc1cccs1 (stereo not given)	0.0%	?	-7.6%	-4.9%	18.4µM*	-28.3%
CCOc1cc(CNCCc2c[nH]c3ccccc23)cc(Cl)c1OC	5.1%	8.2µM*	-6.6%	-3.5%	5.8µM*	-5.5%
CCCCCn1c(NC(=O)c2ccco2)c(C(=O)OCC)c2nc3ccccc3nc21	2.5%	20.6µM*	?	5.01µM*	16.4µM*	-4.4%
Cn1c(=O)oc2cc(S(=O)(=O)NCCC(=O)NCCc3ccc(Cl)cc3)ccc21	3.3%	?	-10.9%	8.5%	-26.0%	-9.4%
COC(=O)C1=C(c2cccc(OCc3ccccc3)c2)C[C@@H]2CC[C@H]1N2C(=O)NCc1cccc(C(F)(F)F)c1	-0.1%	20.6µM*	-6.3%	-11.4%	16.4µM*	-7.2%
SMILES	TDP1 inh	TDP1 cell CPT	PLK1 PBD block	VDR inhibitor	DT40 TDP1 no CPT	KAT2A inh
Cc1ccc(OCC(=O)N2CCN(Cc3cccnc3)CC2)cc1	-13.3%	-25.3%	-0.9%	9.0%	0.2%	-6.3%
[CH3][Hg][Cl]	8.7%	.	.	.	.	.
C=CCC1(C(C)CCC)C(=O)N=C(S)NC1=O (stereo not given)	-1.8%[56.1 µM]	-2.9%	.	3.8%	-0.7%	29.1%
COC1C(O)C(C)OC(OC2C(Oc3cccc4c(O)c5c(=O)oc6ccc(C)c7c(=O)oc(c34)c5c67)OC(C)C(O)C2O)C1O (stereo not given)	.	0.82µM*	0.8%	-0.2%	0.82µM*	.
COC(=O)C12CC3=CCC4C(=O)N(c5ccccc5)C(=O)C4C3Cc3ccccc3[C@@H]1CNC2=O (stereo not given in full)	5.6%	.	.	10.9%	.	.
CC(C)(C)OO	2.0%	.	.	.	.	.
C[C@H]1CC[C@@]2(NC1)O[C@@H]1C[C@H]3[C@@H]4CC[C@@H]5C[C@@H](O)CC[C@@]5(C)[C@@H]4CC[C@]3(C)[C@@H]1[C@@H]2C	-5.6%[21 µM]	.	.	0.2%	.	9.2%[21.4 µM]
Cc1cccc(C)c1-n1nnnc1C(c1cccc2ccccc12)N1CCC(n2c(=O)[nH]c3ccccc32)CC1 (stereo not given)	.	14.6µM*	-10.7%	.	16.4µM*	.
O=P(Oc1ccc(-c2ccccc2)cc1)(N1CC1)N1CC1	.	2.06µM*	-9.6%	-6.0%	9.2µM*	.
COCCNC(=O)N1[C@H]2CC[C@@H]1C(C(=O)OC)=C(c1ccc(-c3ccccc3)c(F)c1)C2	1.1%	1.84µM*	-1.6%	-7.1%	1.84µM*	-6.0%
